# In all, about 35,000 sequences were measured (“fluorescence intensity (a.u.)”: median about 10,000, highest 2% from about 52,000 on). For the sample, the highest values were picked, then their nearest neighbours and some sequences at random.
# Target: T1, OsWOX13 (Oryza sativa, UniProt Q5QMM3 1-267)
# T1 sequence: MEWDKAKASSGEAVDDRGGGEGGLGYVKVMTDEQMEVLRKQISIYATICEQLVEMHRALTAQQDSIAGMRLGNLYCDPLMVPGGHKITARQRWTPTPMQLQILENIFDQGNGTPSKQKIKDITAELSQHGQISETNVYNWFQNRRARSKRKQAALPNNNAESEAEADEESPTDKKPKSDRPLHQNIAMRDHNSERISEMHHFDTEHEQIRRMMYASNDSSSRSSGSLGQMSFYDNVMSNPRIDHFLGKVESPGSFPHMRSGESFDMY
# Assay: protein-binding microarray (RPBM); PBS, 2% BSA, 51.3 ng/ul salmon testes DNA, 50 uM zinc acetate, 200 nM TF, 25 C, 1 h; high values mean tight binding
# Conditions: protein: recombinant; tags: N-terminal polyhistidine and DsRed monomer fusion (pET32a); label: CyDye5-dUTP incorporated in the synthesized complementary strand; 3' TTTTT single-stranded linker to array surface; dsDNA, one strand shown
# Procedure, shortened: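 Ni–NTA purification followed expression in E. coli BL21-CodonPlus of transcription factors fused N-terminally to a polyhistidine tag and DsRed. At 200 nM in PBS with 2% BSA, salmon testes DNA and 50 µM zinc acetate, the protein was incubated for 1 h at 25 °C with a custom Agilent array that had been primer-extended with Cy5-dUTP and blocked with 2% BSA. After washing, the array was read on an Axon 4000B scanner. The binding signal is per-feature fluorescence intensity in arbitrary units.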
row,Sequence,binding signal
1,GCAATCAATCAATCAATCATATATCCATATCAAATTAAGCCGGAGTCACCTAGTGCAG,61800 fluorescence intensity (a.u.)
2,ACATATGTGATTAGTATCAGTTCATCAGTAGTCTTCCAATCGGAGTCACCTAGTGCAG,18500 fluorescence intensity (a.u.)
3,CAACGGTTAGATTAGATTGGTACTTCATGGTACATCGTGGCGGAGTCACCTAGTGCAG,43200 fluorescence intensity (a.u.)
4,ATAATTTTGAAATTATTAACATGATATAAATGAGATAGAGCGGAGTCACCTAGTGCAG,16200 fluorescence intensity (a.u.)
5,TTATTAATTATCATATTAGTAGTAGTAGTAGTAGCTAGGCCGGAGTCACCTAGTGCAG,34100 fluorescence intensity (a.u.)
6,AAACATTAATTAATACCATAATAGTTAGGTGACAATTGACCGGAGTCACCTAGTGCAG,27100 fluorescence intensity (a.u.)
7,ATTAATTAATTAACCTCTAACATTTAACTAATGCAGGTAACGGAGTCACCTAGTGCAG,56900 fluorescence intensity (a.u.)
8,AAGAGATTGGAATCGGGCGTACCGGAGAACTTTGGAGATGCGGAGTCACCTAGTGCAG,12100 fluorescence intensity (a.u.)
9,ACTAATCTGATTGTGTCACTTGTGCGATTGATGGAGTTCACGGAGTCACCTAGTGCAG,23900 fluorescence intensity (a.u.)
10,CATCCAAATTGGCAAAGGCCGCCTCTTTCTTTAATTAACCCGGAGTCACCTAGTGCAG,14100 fluorescence intensity (a.u.)
11,ATGATTGATTGTAAATTAGGTTGAATAATTGATATATACTCGGAGTCACCTAGTGCAG,54800 fluorescence intensity (a.u.)
12,TTTACAAACACGCAAATTAAAATTTTATTTATACAATTAACGGAGTCACCTAGTGCAG,4180 fluorescence intensity (a.u.)
13,AAGTTATATATATTGATGATTTATACAACTTTGTTGGTGACGGAGTCACCTAGTGCAG,3620 fluorescence intensity (a.u.)
14,TATAAATTTAGTCAAATTTAAAGCAGTTTGATTTTGACCACGGAGTCACCTAGTGCAG,26800 fluorescence intensity (a.u.)
15,CCTTAATTGTGGGGCTGACTGCTATTTTCTATATCATGTGCGGAGTCACCTAGTGCAG,56000 fluorescence intensity (a.u.)
16,GTCAATTTAGATTGCCGCGCTTACAATTAGTTCTCAGGAACGGAGTCACCTAGTGCAG,15100 fluorescence intensity (a.u.)
17,ATTTAACGTCATTTATAAACATATACTAGATACTAGTAATCGGAGTCACCTAGTGCAG,3890 fluorescence intensity (a.u.)
18,ACAACAACAGCTTTGATCAATCAATCCATCAACTCAGGTTCGGAGTCACCTAGTGCAG,11400 fluorescence intensity (a.u.)
19,CTTAATTAATATAATCGGCAGGAGCTCACTGTTTGTTAACCGGAGTCACCTAGTGCAG,52800 fluorescence intensity (a.u.)
20,GTAATTGGGCTTTCTTTGGGTAGTTATCGCTGGGCTTAATCGGAGTCACCTAGTGCAG,6360 fluorescence intensity (a.u.)
21,ATATTGAATTATTGATTTGATGAAAATAATTTAGTATTATCGGAGTCACCTAGTGCAG,20500 fluorescence intensity (a.u.)

row,Sequence,binding signal
1,GCTATGATTGTCTTTAGGGTATCTAATAATTGTGGTTTGACGGAGTCACCTAGTGCAG,21700 fluorescence intensity (a.u.)
2,AGCAAAATTAACACCGCAATTTGAGCCGGTTACTTCTTTCCGGAGTCACCTAGTGCAG,4830 fluorescence intensity (a.u.)
3,TATTAATTACAGATTGACAAAACACAAGATTTGCCTGTATCGGAGTCACCTAGTGCAG,61800 fluorescence intensity (a.u.)
4,TTGATTGCCTCAGGTGGTCCGGACACCGTCTCAACATCCACGGAGTCACCTAGTGCAG,17700 fluorescence intensity (a.u.)
5,ATTGATCAATCGATCAATCCCTCCTTCCCCATCCAATCCTCGGAGTCACCTAGTGCAG,4160 fluorescence intensity (a.u.)
6,GATCATTTCAGTGATTAATTTAATTGGAAAAGTAATTCAACGGAGTCACCTAGTGCAG,6700 fluorescence intensity (a.u.)
7,TTAATTATTTTGCTGACATGATTTGTTTTCATTTCGTTGACGGAGTCACCTAGTGCAG,24100 fluorescence intensity (a.u.)
8,GTTTATTTGGGCCTGATTGGCACAGATGGTAGTGCCATGTCGGAGTCACCTAGTGCAG,31700 fluorescence intensity (a.u.)
9,TCTGACCTGAAAGTCTCAATCAGACAGCTTTCGAAAAGGACGGAGTCACCTAGTGCAG,4260 fluorescence intensity (a.u.)
10,CCCGTGGCTCGACTTGATGGCGTGGAGAATGGACGAGTACCGGAGTCACCTAGTGCAG,6970 fluorescence intensity (a.u.)
11,GCTCTAAGGGTGGGTTTTGATGGGAGGTTTTGGATGGATACGGAGTCACCTAGTGCAG,6370 fluorescence intensity (a.u.)
12,GTTGATGAGAGTGAAATTTGATTGACAAAGGATTGACTGGCGGAGTCACCTAGTGCAG,64400 fluorescence intensity (a.u.)
13,TGGCACACTAATTAGGGAGAAAATCTCTATCTTGTGTTGTCGGAGTCACCTAGTGCAG,9710 fluorescence intensity (a.u.)
14,CATACATATGTAATTTACTTCGATTCGATTAAATTGGCAGCGGAGTCACCTAGTGCAG,7090 fluorescence intensity (a.u.)
15,CAAAATTATCTAATTGATGACTATTTCTAAATACACATCACGGAGTCACCTAGTGCAG,41800 fluorescence intensity (a.u.)
16,GAAGTTATTAACAAATTAGATACATCTCTTGTTTAGATTACGGAGTCACCTAGTGCAG,4700 fluorescence intensity (a.u.)
17,AAAATTATGGATTGGATGATTAATCACTGATAGGTAGTACCGGAGTCACCTAGTGCAG,56900 fluorescence intensity (a.u.)
18,CAACTGATTTTATCACGTTCTAAAATATGCCATCATCTTTCGGAGTCACCTAGTGCAG,12300 fluorescence intensity (a.u.)
19,GTACAAAATTATCTAAAATTAACTACAAAATTATGTACTACGGAGTCACCTAGTGCAG,12800 fluorescence intensity (a.u.)
20,AGTGGTGATGGGCACAATGGTGATTAGAGTGGCGGAGATCCGGAGTCACCTAGTGCAG,7460 fluorescence intensity (a.u.)
21,GTAGATAATTAAATCGGATTAGCATTAGATAATCAAGCAACGGAGTCACCTAGTGCAG,37000 fluorescence intensity (a.u.)

# Reference: PMC7819943, “Rice protein-binding microarrays: a tool to detect cis-acting elements near promoter regions in rice”
